Compounds with a hit are over-represented: about 0.97% of the library has one in this group of screens.
UGM FP inh: blocks M. tuberculosis UGM enzyme; P9WIQ1; inhibition, % at 10 µM; actives 0.06% (n = 320,000); purified UGM, fluorescence polarization probe displacement; in the data active = inhibition above about 10%, passing the limit was not always enough; inconclusive = no clear call, values can overlap the other calls
Target sequence (P9WIQ1 whole entry, looked up): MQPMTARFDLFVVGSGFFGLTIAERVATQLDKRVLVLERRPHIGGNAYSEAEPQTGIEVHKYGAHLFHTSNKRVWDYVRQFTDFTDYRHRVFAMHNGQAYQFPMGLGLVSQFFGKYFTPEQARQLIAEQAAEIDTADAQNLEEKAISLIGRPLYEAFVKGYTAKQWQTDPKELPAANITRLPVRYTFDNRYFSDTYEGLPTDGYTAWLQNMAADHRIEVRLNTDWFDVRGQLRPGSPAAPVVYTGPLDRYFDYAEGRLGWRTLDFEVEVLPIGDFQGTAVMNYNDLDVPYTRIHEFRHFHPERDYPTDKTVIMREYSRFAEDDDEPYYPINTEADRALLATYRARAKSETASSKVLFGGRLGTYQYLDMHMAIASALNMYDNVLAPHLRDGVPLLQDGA
RecA intein inh: inhibitors of M. tuberculosis RecA intein splicing; P9WHJ3; cell-free RecA intein splicing, fluorescence; inhibition, % (no concentration beside the values); actives 0.75% (n = 290,000); AID 2221; in the data active = inhibition above about 30%; inconclusive = no clear call, values can overlap the other calls
Rv3671c protease: Rv3671c (M. tuberculosis) protease inhibition. AID 2606. actives 0.048% (n = 320,000). inhibition, % at 5.96 µM; in the data active = inhibition above about 38%;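 also: extracellular domain of Rv3671c used as enzyme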
TcdB GH inh: TcdB glycohydrolase inhibition | P18177 | TcdB glycohydrolase enzymatic assay, plate reader | inhibition, % at 9.99 µM | actives 0.24% (n = 350,000) | AID 652162; in the data active = inhibition above about 10%
MazF activator: activators of E. coli MazEF toxin-antitoxin RNase; FAM/BHQ RNA-DNA oligo cleavage fluorescence, 5 h; P0AE70; actives 0.32% (n = 350,000); activation, % at 20 µM; in the data active = activation above about 50%
Target sequence (P0AE70 whole entry, looked up): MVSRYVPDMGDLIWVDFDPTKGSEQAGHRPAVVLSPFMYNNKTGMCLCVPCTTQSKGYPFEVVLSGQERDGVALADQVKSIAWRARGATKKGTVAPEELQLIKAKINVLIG
Mtb betalactam: beta-lactam sensitization of Mtb H37Rv. M. tuberculosis H37Rv growth with meropenem, percent inhibition. inhibition, % at 25 µM. actives 0.27% (n = 330,000). AID 434955;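 also: growth measured after seven days incubation then overnight dye step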
GFP chromophore: counter-screen GFP chromophore formation inhibition | shares compounds with RecA intein inh | actives 83% (n = 2,100) | EC50, µM | cell-free GFP chromophore formation, fluorescence
Each line names hits and unclear results; the compound was inactive in the other large screens (follow-up assays come after a bar, where shown). Unless noted, no rule for the calls is given here.

O=C(C1CC1)N1CC(=O)N2[C@@H](CO)[C@H](c3ccc(Br)cc3)[C@@H]2C1	none (no result: UGM FP inh, RecA intein inh, Rv3671c protease, MazF activator, Mtb betalactam)
Nc1nc(-c2ccc(Br)cc2)c(S(=O)(=O)c2ccccc2)s1	RecA intein inh 80.6 (no result: TcdB GH inh) | GFP chromophore inactive
O=C(c1cccc(C(F)(F)F)c1)C1CCCN(Cc2ncc[nH]2)C1 (configuration not stated)	RecA intein inh 38 | GFP chromophore inactive
C[C@@H]1CN([C@@H](C)CO)C(=O)c2cc(NC(=O)C3CCCCC3)ccc2O[C@@H](C)CCCCO[C@@H]1CN(C)C(=O)NC1CCCCC1	none (no result: UGM FP inh, RecA intein inh, Rv3671c protease, MazF activator, Mtb betalactam)
Cc1nn(-c2ccccc2)c(Cl)c1/C=C1\SC(=S)N(CCCCCC(=O)O)C1=O	RecA intein inh 37.3 | GFP chromophore 27.5
O=C(C[C@@H]1C[C@H]2c3cc(NC(=O)Cc4ccncc4)ccc3O[C@H]2[C@H](CO)O1)NCc1ccc2c(c1)OCO2	none (no result: UGM FP inh, RecA intein inh, Rv3671c protease, MazF activator, Mtb betalactam)
CN1CCc2nc(SCc3ccc(Cl)cc3)c(C#N)c(-c3cccs3)c2C1	RecA intein inh 60 (no result: Mtb betalactam) | GFP chromophore 8.7
O=C(O)CC1OCC=C2CN3CCC45C6=CC(=O)C(=O)C([N+](=O)[O-])=C6NC4C1C2CC35 (configuration not stated)	RecA intein inh 85, Mtb betalactam inconclusive (no result: TcdB GH inh) | GFP chromophore 7.1
CCCCCCCCCCOC(=O)Cn1c(COc2ccccc2OC)[n+](C)c2ccccc21	RecA intein inh 49 | GFP chromophore 12
O=C(O)c1ccc(-n2ncc(Cl)c(Cl)c2=O)cc1	none (no result: UGM FP inh, RecA intein inh, Rv3671c protease, TcdB GH inh, Mtb betalactam)
COc1ccccc1C(NC(C)=O)c1c(O)ccc2ccc(O)cc12 (configuration not stated)	RecA intein inh 79 | GFP chromophore 5.1
COc1ccc(NC(=O)c2nc(S(=O)(=O)Cc3cccc(C)c3)ncc2Cl)c(OC)c1	none
C[C@H](CO)N1C[C@H](C)[C@H](CN(C)C(=O)CCCN(C)C)OCCCC[C@H](C)Oc2ccc(NS(=O)(=O)c3ccccc3)cc2C1=O	none (no result: UGM FP inh, RecA intein inh, Rv3671c protease, MazF activator, Mtb betalactam)
Nc1nn2c(-c3ccccc3)cc(=O)[nH]c2c1N=Nc1ccc(Br)cc1	none (no result: UGM FP inh, RecA intein inh, Rv3671c protease, Mtb betalactam)
O=C(CCl)c1ccc2c(c1)CCN2C(=O)C1CCCCC1	RecA intein inh 80 | GFP chromophore inactive
CC(C)NC(=O)Nc1ccc2c(c1)C(=O)N([C@H](C)CO)C[C@@H](C)[C@H](CN(C)CC1CCCCC1)O2	none (no result: UGM FP inh, RecA intein inh, Rv3671c protease, MazF activator, Mtb betalactam)
O=C(Oc1ccc(N2C(=O)CCC2=O)cc1)c1ccco1	RecA intein inh 31 (no result: TcdB GH inh) | GFP chromophore 0.61
Cc1[nH]nc2c1C(c1cccs1)C(C#N)=C(N)O2 (configuration not stated)	RecA intein inh 54.0 | GFP chromophore 34.2
COC(=O)C[C@@H]1CC[C@@H](NS(=O)(=O)c2ccc(OC)cc2)[C@H](CO)O1	none (no result: UGM FP inh, RecA intein inh, Rv3671c protease, MazF activator, Mtb betalactam)
O=C(NCC[C@H]1CC[C@H](NC(=O)c2ccccc2F)[C@H](CO)O1)c1cnccn1	none (no result: UGM FP inh, RecA intein inh, Rv3671c protease, MazF activator, Mtb betalactam)
C[C@@H]1CCCCO[C@@H](CN(C)C(=O)c2ccccc2)[C@@H](C)CN([C@H](C)CO)C(=O)c2cc(NC(=O)Nc3ccc(F)cc3)ccc2O1	none (no result: UGM FP inh, RecA intein inh, Rv3671c protease, MazF activator, Mtb betalactam)
CCOC(=O)C1(C(N)=O)OC1(c1ccc(Cl)cc1)c1ccccc1Cl (configuration not stated)	none (no result: UGM FP inh, RecA intein inh, Rv3671c protease, Mtb betalactam)
CCOc1cccc(-c2cc(=O)[nH][nH]2)c1	RecA intein inh 97 (no result: TcdB GH inh) | GFP chromophore 2.5
CC1=C(Nc2ccc(C(=O)O)cc2)C(=O)c2ccccc2C1=O	none
Cc1nc(COC(=O)c2cc(O)c3ccccc3c2O)cs1	RecA intein inh 56 (no result: UGM FP inh, Rv3671c protease, Mtb betalactam) | GFP chromophore 6.2
C[C@@H]1CN([C@@H](C)CO)C(=O)Cc2cc(N(C)C)ccc2O[C@H]1CN(C)C(=O)Nc1ccc(F)cc1	none (no result: UGM FP inh, RecA intein inh, Rv3671c protease, MazF activator, Mtb betalactam)
CC1=C(CC(=O)c2ccc(Cl)cc2)C(=O)c2ccccc2C1=O	RecA intein inh 68.4 (no result: TcdB GH inh) | GFP chromophore 11.3
C[C@@H]1CN([C@H](C)CO)C(=O)c2cc(NC(=O)CCCN(C)C)ccc2O[C@@H](C)CCCCO[C@H]1CN(C)Cc1ccncc1	none (no result: UGM FP inh, RecA intein inh, Rv3671c protease, MazF activator, Mtb betalactam)
Cc1ccc(NC2=C(N3CCCCC3)C(=O)c3ccccc3C2=O)cc1	RecA intein inh 67 (no result: TcdB GH inh) | GFP chromophore 9.5
[N-]=[N+]=NCc1ccccc1C[C@]1(C(=O)NCc2ccccc2)COC(c2ccc(OCCCO)cc2)=N1	none (no result: UGM FP inh, RecA intein inh, Rv3671c protease, MazF activator, Mtb betalactam)
CC(=O)Nc1cc(OC(=O)c2ccco2)cc(OC(=O)c2ccco2)c1	RecA intein inh 54 (no result: TcdB GH inh) | GFP chromophore 7.4
Cc1cccc(CS(=O)(=O)c2ncc(Cl)c(C(=O)Nc3c(C)cccc3C)n2)c1	RecA intein inh 46.2 | GFP chromophore 9.94
NS(=O)(=O)c1ccc(NC(=O)c2ccc3c(c2)OCO3)cc1	none
Nc1ncnc2c1ncn2[C@@H]1O[C@H](CO)[C@@H](O)[C@H]1O	none
C/C(=N\NC(=O)c1ccncc1)c1cc2ccccc2oc1=O	RecA intein inh 93 (no result: TcdB GH inh) | GFP chromophore 15
CCC(=O)Nc1ccc(C(=O)Cn2ncc(Cl)c(Cl)c2=O)cc1	none
COc1ccc(-c2cc(C(=O)O)c3c(C)nn(-c4ccccn4)c3n2)cc1	none (no result: UGM FP inh, TcdB GH inh)
N=c1n(Cc2ccccc2)c2ccccc2n1CC(O)COc1ccc(Cl)cc1Cl (configuration not stated)	RecA intein inh 32 (no result: UGM FP inh, Rv3671c protease, Mtb betalactam) | GFP chromophore inactive
COc1ccc(Nc2nc(N3CCCCC3)nc3ccccc23)c(OC)c1	RecA intein inh 93 (no result: TcdB GH inh) | GFP chromophore inactive
COc1cccc(C2NC(c3cccc(OC)c3O)C(C)C(=O)C2C)c1O (configuration not stated)	none
COc1ccc(-c2ccc3c(c2)O[C@@H](CN(C)Cc2cccnc2)[C@H](C)CN([C@@H](C)CO)S3(=O)=O)cc1	none (no result: UGM FP inh, RecA intein inh, Rv3671c protease, MazF activator, Mtb betalactam)
CC1=NN(c2cccc(F)c2)C(=O)/C1=C/c1ccc(N(C)C)cc1	none
COc1ccccc1NC1=C(N2CCCCC2)C(=O)c2ccccc2C1=O	RecA intein inh 79 (no result: TcdB GH inh) | GFP chromophore 17
COc1ccc(/C=C2/C(=O)N(c3cccc(F)c3)N=C2C)c(OC)c1	RecA intein inh 46.1 | GFP chromophore inactive
N#C[C@@H]1[C@@H](c2ccccc2)[C@H](CO)N1C(=O)Cc1ccccc1	none (no result: UGM FP inh, RecA intein inh, Rv3671c protease, MazF activator, Mtb betalactam)
COc1ccccc1N1C(=O)C2C(C(=O)c3ccccc3)=NN(c3ccccc3)C2C1=O (configuration not stated)	none
CCN(CC)CCOc1ccc(Br)cc1	none (no result: TcdB GH inh)
Cc1cc(O)c(CN(C)C)c2c1C(=O)/C(=C/c1ccco1)O2	none
N#CC1=C(N)C(C#N)(C#N)C(c2cccnc2)C2CC(c3ccccc3)CC=C12 (configuration not stated)	none (no result: TcdB GH inh)
O=C(CCl)N1CCN2C(=O)c3ccccc3C12c1ccc(Cl)cc1 (configuration not stated)	RecA intein inh 83.4 | GFP chromophore 4.21
Cc1ccc(C[n+]2c(-c3ccc(C)cc3)cc(-c3ccc(C)cc3)cc2-c2ccc(C)cc2)cc1	RecA intein inh 55.6 (no result: TcdB GH inh) | GFP chromophore 14.2
Cc1cc(OC(=O)c2ccccc2)n(CCC#N)n1	RecA intein inh 84.8 (no result: TcdB GH inh) | GFP chromophore 10.9
COc1ccc(N2CCN(C(=O)c3ccc(Oc4ccc(C(F)(F)F)cn4)cc3)CC2)cc1	RecA intein inh 31.1 (no result: TcdB GH inh) | GFP chromophore inactive
CC=Cc1ccc2n(c1=O)C[C@@H]1[C@@H](CO)[C@H](C(=O)NCc3ccccc3F)N[C@H]21 (mixture of isomers)	none (no result: UGM FP inh, RecA intein inh, Rv3671c protease, MazF activator, Mtb betalactam)
COc1ccc(NC(=O)Cn2ncc(Cl)c(Cl)c2=O)cc1S(=O)(=O)N1CCOCC1	RecA intein inh 43 (no result: TcdB GH inh) | GFP chromophore 31

Screens deposited in PubChem by several laboratories.
